# Results: PubChem BioAssay (NCATS)
# Results filed as inconclusive are left out. Where a call stands in place of a potency, no number is given. The source made the active and inactive calls. Unless noted, the call rests on the fitted dose curve; in most records, active means well fitted activation curve with a large enough effect in the main read-out, with a control signal flat (not every such curve was filed as active); inconclusive means small, poorly fitted or top-dose-only effect, or effect the other way, or a change in a side signal; inactive means flat fitted curve, though single readings scatter.
# Key:
# [1] = target: Mitogen-activated protein kinase 10 (Mus musculus) (UniProt Q61831); test: JNK3 AlphaScreen Assay (AID 530; active means well fitted curve in either direction with a large enough effect, not every such curve was filed as active;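 further: kinase came from lysate of stimulated human HepG2 cells; signal reports phosphorylation of biotinylated GST-cJun 1-79 at Ser73 with 10 µM ATP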); conditions: JNK3 lysate, c-Jun phosphorylation; series mostly up to 57.1 µM
# In short: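 Biotinylated GST-cJun(1-79) served as substrate for JNK3 in HepG2 lysates stimulated with IL-1beta and TNF-alpha. ATP was 10 uM final, pH 7.6. Ser73 phosphorylation was quantified by AlphaScreen (680 nm excitation).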
# [2] = target: 3',5'-cyclic-AMP phosphodiesterase 4B (Homo sapiens) (UniProt Q07343); test: qHTS Assay for Inhibitors of PDE-IV (AID 607); conditions: HEK293 ACTOne CNG channel cells, membrane potential fluorescence; series mostly up to 22.9 µM
# In short: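 ACTOne HEK293 cells carry a modified cAMP-gated CNG channel and express endogenous PDE4; plated 1000 cells/well, compounds up to 22.9 uM final. Membrane-potential dye fluorescence (ex 535/em 590) was read; parental cells received 10 uM forskolin + 100 uM RO 20-1724.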
# [3] = target: Cytochrome P450 2C9 (Homo sapiens) (UniProt P11712); test: qHTS Assay for Inhibitors and Substrates of Cytochrome P450 2C9 (AID 883; active means well fitted curve in the direction sought with a large enough effect; an effect the other way counts as inactive or inconclusive; further: potency means the concentration at half of the fitted maximal effect; nearly all actives have a fitted effect of over 60% in size); conditions: recombinant CYP2C9, luciferin-H luminescence, 60 min; series mostly up to 11.4 µM
# In short: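 CYP2C9 deoxyluciferin hydroxylation, 37C, 60 min with NADPH regeneration; 10nM enzyme, 100uM Luciferin-H (KM). Glo detection reagent stopped reaction; luminescence normalized to sulphaphenazole (57uM) full inhibition.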
# [4] = target: Cytochrome P450 3A4 (Homo sapiens) (UniProt P08684); test: qHTS Assay for Inhibitors and Substrates of Cytochrome P450 3A4 (AID 884; active means well fitted curve in the direction sought with a large enough effect; an effect the other way counts as inactive or inconclusive; further: potency means the concentration at half of the fitted maximal effect; nearly all actives have a fitted effect of over 50% in size); conditions: recombinant CYP3A4, Luciferin-PPXE luminescence; series mostly up to 57.1 µM
# In short: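 Luminescent readout of luciferin produced by CYP3A4 (20 nM) dealkylation of Luciferin-PPXE, 25 uM (its KM). NADPH-driven reaction ran 60 min at RT after 10 min compound preincubation; data scaled to 57 uM ketoconazole as 100% inhibition.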
# [5] = target: Cytochrome P450 3A4 (Homo sapiens) (UniProt P08684); test: qHTS Assay for Activators of Cytochrome P450 3A4 (AID 885; active means well fitted curve in the direction sought with a large enough effect; an effect the other way counts as inactive or inconclusive; further: nearly all actives have a fitted effect of over 65% in size); conditions: recombinant CYP3A4, Luciferin-PPXE luminescence, 60 min; series mostly up to 57.1 µM
# In short: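 CYP3A4 activity: Luciferin-PPXE O-dealkylation, 25uM substrate, 200mM KPO4, RT throughout. Read-out is luciferase luminescence; higher values reflect activation.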
# [6] = target: Cytochrome P450 2C19 (Homo sapiens) (UniProt P33261); test: qHTS Assay for Inhibitors and Substrates of Cytochrome P450 2C19 (AID 899; active means well fitted curve in the direction sought with a large enough effect; an effect the other way counts as inactive or inconclusive; further: potency means the concentration at half of the fitted maximal effect; nearly all actives have a fitted effect of over 60% in size); conditions: recombinant CYP2C19, luciferin-H EGE luminescence; series mostly up to 11.4 µM
# In short: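 In 50mM KPO4, the reaction held 5nM enzyme and KM-level (10uM) Luciferin-H EGE; it ran 60 min at 37C after NADPH regeneration and a 10 min compound preincubation. Luminescence values were scaled to 57uM ketoconazole as complete inhibition.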
# Sequence of Cytochrome P450 2C9 (Homo sapiens) (P11712 whole entry, looked up): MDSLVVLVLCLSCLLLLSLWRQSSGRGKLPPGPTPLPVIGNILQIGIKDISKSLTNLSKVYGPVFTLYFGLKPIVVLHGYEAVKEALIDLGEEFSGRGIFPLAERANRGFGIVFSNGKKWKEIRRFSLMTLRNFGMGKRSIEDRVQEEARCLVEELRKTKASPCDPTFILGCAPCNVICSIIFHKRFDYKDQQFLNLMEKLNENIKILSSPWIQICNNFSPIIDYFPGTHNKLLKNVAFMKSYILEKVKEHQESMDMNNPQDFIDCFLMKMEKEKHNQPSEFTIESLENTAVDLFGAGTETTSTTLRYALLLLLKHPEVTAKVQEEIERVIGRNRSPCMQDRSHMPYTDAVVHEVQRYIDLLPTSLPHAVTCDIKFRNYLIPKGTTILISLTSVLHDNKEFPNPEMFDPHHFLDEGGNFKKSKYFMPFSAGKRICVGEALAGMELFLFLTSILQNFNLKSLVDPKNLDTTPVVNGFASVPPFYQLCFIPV
# Sequence of Cytochrome P450 3A4 (Homo sapiens) (P08684 whole entry, looked up): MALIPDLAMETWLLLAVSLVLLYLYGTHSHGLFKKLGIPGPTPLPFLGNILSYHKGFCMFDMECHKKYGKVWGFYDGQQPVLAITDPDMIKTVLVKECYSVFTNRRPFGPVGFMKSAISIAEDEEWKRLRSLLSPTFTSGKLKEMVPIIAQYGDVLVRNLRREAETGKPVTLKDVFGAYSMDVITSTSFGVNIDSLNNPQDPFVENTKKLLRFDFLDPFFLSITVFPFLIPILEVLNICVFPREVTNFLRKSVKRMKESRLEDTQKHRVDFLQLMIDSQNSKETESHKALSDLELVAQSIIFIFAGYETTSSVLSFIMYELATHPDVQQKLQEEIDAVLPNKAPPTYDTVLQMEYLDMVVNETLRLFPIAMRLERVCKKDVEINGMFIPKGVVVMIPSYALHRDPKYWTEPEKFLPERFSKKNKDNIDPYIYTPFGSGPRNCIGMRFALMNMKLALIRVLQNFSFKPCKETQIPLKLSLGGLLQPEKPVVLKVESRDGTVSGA
# Sequence of 3',5'-cyclic-AMP phosphodiesterase 4B (Homo sapiens) (Q07343 whole entry, looked up): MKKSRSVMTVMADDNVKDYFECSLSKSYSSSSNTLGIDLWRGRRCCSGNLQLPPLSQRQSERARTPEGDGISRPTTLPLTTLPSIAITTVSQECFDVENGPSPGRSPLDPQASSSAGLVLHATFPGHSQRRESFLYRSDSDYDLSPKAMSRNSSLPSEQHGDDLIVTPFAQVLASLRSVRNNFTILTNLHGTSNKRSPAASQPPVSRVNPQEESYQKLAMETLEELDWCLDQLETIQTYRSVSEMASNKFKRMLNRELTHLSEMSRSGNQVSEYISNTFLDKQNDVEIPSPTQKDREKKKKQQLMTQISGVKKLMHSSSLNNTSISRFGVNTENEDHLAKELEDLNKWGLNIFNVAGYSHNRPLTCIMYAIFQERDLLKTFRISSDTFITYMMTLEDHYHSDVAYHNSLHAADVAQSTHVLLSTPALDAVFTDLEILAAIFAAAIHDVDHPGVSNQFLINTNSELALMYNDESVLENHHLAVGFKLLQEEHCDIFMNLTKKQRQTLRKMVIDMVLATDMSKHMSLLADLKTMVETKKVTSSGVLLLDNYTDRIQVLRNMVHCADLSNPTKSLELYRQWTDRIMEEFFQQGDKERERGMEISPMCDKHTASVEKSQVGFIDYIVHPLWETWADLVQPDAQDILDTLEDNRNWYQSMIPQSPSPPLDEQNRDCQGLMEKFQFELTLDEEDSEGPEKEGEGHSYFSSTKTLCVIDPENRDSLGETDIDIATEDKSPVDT
# Sequence of Cytochrome P450 2C19 (Homo sapiens) (P33261 whole entry, looked up): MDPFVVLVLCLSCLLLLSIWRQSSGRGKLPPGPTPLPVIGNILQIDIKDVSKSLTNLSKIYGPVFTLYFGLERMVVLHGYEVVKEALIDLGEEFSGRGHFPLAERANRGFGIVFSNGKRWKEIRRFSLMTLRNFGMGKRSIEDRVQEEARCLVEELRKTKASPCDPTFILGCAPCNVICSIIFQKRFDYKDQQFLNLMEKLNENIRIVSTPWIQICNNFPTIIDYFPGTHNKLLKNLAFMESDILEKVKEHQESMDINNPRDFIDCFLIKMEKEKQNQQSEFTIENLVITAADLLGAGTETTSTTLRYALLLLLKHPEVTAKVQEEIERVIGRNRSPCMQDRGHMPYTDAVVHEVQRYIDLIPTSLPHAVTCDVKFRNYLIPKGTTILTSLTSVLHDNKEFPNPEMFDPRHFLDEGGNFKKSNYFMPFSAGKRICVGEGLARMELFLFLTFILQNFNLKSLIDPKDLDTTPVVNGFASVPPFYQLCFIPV
smiles,measurement,setting,value
COC(=O)[C@@]1(Cc2ccccc2)[C@H]2c3cc(C(=O)N(C)C)n(Cc4ccccn4)c3C[C@H]2CN1C(=O)c1ccccc1,outcome,[1],inactive
same,outcome,[2],inactive
COC(=O)[C@@]1(Cc2ccc(F)cc2)[C@H]2c3cc(C(=O)N4CCCC4)n(C[C@H](O)CO)c3C[C@H]2CN1C(=O)c1ccccc1,outcome,[1],inactive
same,outcome,[2],inactive
COC(=O)[C@H]1C[C@@H]1[C@H](NC(C)=O)c1ccccc1,outcome,[1],inactive
same,outcome,[2],inactive
COC(=O)[C@@]1(Cc2ccc(F)cc2)[C@H]2c3cc(C(=O)N(C)C)n(Cc4nc5ccccc5[nH]4)c3C[C@H]2CN1C(=O)c1ccccc1,outcome,[1],inactive
same,outcome,[2],inactive
Nc1ccccc1C#CCCCCO,outcome,[1],inactive
same,outcome,[2],inactive
COC(=O)[C@@H]1C[C@H]1[C@@H](NC(C)=O)c1ccccc1,outcome,[1],inactive
same,outcome,[2],inactive
COC(=O)Cn1c(C(=O)N(C)C)cc2c1C[C@H]1CN(C(=O)c3ccccc3)[C@@](Cc3ccc(F)cc3)(C(=O)OC)[C@@H]21,outcome,[1],inactive
same,outcome,[2],inactive
COC(=O)[C@@]1(Cc2ccc(OC)cc2)[C@H]2c3cc(C(=O)N(C)C)n(CCSCCO)c3C[C@H]2CN1C(=O)c1ccccc1,outcome,[1],inactive
same,outcome,[2],inactive
COC(=O)[C@@]1(Cc2ccccc2)[C@H]2c3cc(C(=O)N(C)C)n(Cc4cc(F)c(F)c(F)c4)c3C[C@H]2CN1C(=O)c1ccccc1,outcome,[1],inactive
same,outcome,[2],inactive
C[C@@H](C(=O)NCc1ccc(C(F)(F)F)nc1)[C@H]1C[C@]1(C)[C@H](NC(=O)OCc1ccccc1)c1ccccc1,outcome,[1],inactive
same,outcome,[2],inactive
COC(=O)[C@@]1(Cc2ccccc2)[C@H]2c3cc(C(=O)N4CCCC4)n(Cc4ccccc4)c3C[C@H]2CN1C(=O)c1ccccc1,outcome,[1],inactive
same,outcome,[2],inactive
COC(=O)[C@H]1C[C@@H]1[C@H](N)c1ccccc1,outcome,[1],inactive
same,outcome,[2],inactive
COC(=O)[C@@]1(Cc2ccc(F)cc2)[C@H]2c3cc(C(=O)N(C)C)n(Cc4ccc(S(C)(=O)=O)cc4)c3C[C@H]2CN1C(=O)c1ccccc1,outcome,[1],inactive
same,outcome,[2],inactive
COC(=O)[C@@]1(Cc2ccc(OC)cc2)[C@H]2c3cc(C(=O)N(C)C)n(Cc4ccccn4)c3C[C@H]2CN1C(=O)c1ccccc1,outcome,[1],inactive
same,outcome,[2],inactive
COC(=O)[C@@]1(Cc2ccccc2)[C@H]2c3cc(C(=O)N(C)C)n(CCO)c3C[C@H]2CN1C(=O)c1ccccc1,outcome,[1],inactive
same,outcome,[2],inactive
COC(=O)[C@@]1(Cc2ccc(OC)cc2)[C@H]2c3cc(C(=O)N4CCCC4)n(Cc4cc(F)c(F)c(F)c4)c3C[C@H]2CN1C(=O)c1ccccc1,outcome,[1],inactive
same,outcome,[2],inactive
COC(=O)[C@@]1(Cc2ccc(OC)cc2)[C@H]2c3cc(C(=O)N(C)C)n(Cc4ccc(OC(F)(F)F)cc4)c3C[C@H]2CN1C(=O)c1ccccc1,outcome,[1],inactive
same,outcome,[2],inactive
COC(=O)[C@@]1(Cc2ccc(F)cc2)[C@H]2c3cc(C(=O)N(C)C)n(CCSCCO)c3C[C@H]2CN1C(=O)c1ccccc1,outcome,[1],inactive
same,outcome,[2],inactive
COC(=O)[C@@]1(Cc2ccc(F)cc2)[C@H]2c3cc(C(=O)N(C)C)n(CCO)c3C[C@H]2CN1C(=O)c1ccccc1,outcome,[1],inactive
same,outcome,[2],inactive
CCc1c2c(nc3ccccc13)OC(C)C2 (configuration not stated),outcome,[1],inactive
same,outcome,[2],inactive
COC(=O)[C@@]1(Cc2ccc(OC)cc2)[C@H]2c3cc(C(=O)N(C)C)n(Cc4cc(F)c(F)c(F)c4)c3C[C@H]2CN1C(=O)c1ccccc1,outcome,[1],inactive
same,outcome,[2],inactive
COC(=O)[C@@]1(Cc2ccc(F)cc2)[C@H]2c3cc(C(=O)N(C)C)n(CCc4ccc(OC)c(Br)c4)c3C[C@H]2CN1C(=O)c1ccccc1,outcome,[1],inactive
same,outcome,[2],inactive
COC(=O)[C@@]1(Cc2ccccc2)[C@H]2c3cc(C(=O)N(C)C)n(Cc4c(CO)[nH]cc(C)c4=O)c3C[C@H]2CN1C(=O)c1ccccc1,outcome,[1],inactive
same,outcome,[2],inactive
same,Potency,[3],631 nM (active)
same,Potency,[4],1.58 µM (active)
same,Potency,[5],inactive
same,Potency,[6],3.16 µM (active)
COC(=O)[C@@]1(Cc2ccccc2)[C@H]2c3cc(C(=O)N4CCCC4)[nH]c3C[C@H]2CN1C(=O)c1ccccc1,outcome,[1],inactive
same,outcome,[2],inactive
same,Potency,[3],794 nM (active)
same,Potency,[4],2.51 µM (active)
same,Potency,[5],inactive
COC(=O)[C@@]1(Cc2ccc(F)cc2)[C@H]2c3cc(C(=O)N4CCCC4)n(CCc4c[nH]c5ccc(OC)cc45)c3C[C@H]2CN1C(=O)c1ccccc1,outcome,[1],inactive
same,outcome,[2],inactive
same,Potency,[3],7940 nM (active)
same,Potency,[5],inactive
same,Potency,[6],7.94 µM (active)
COC(=O)[C@@]1(Cc2ccc(OC)cc2)[C@H]2c3cc(C(=O)N(C)C)n(CCc4ccccn4)c3C[C@H]2CN1C(=O)c1ccccc1,outcome,[1],inactive
same,outcome,[2],inactive
COC(=O)[C@@]1(Cc2ccccc2)[C@H]2c3cc(C(=O)N(C)C)n(Cc4cc(C)n(C)n4)c3C[C@H]2CN1C(=O)c1ccccc1,outcome,[1],inactive
same,outcome,[2],inactive
COC(=O)[C@@]1(Cc2ccccc2)[C@H]2c3cc(C(=O)N4CCCC4)n(CCN4CNCC4=O)c3C[C@H]2CN1C(=O)c1ccccc1,outcome,[1],inactive
same,outcome,[2],inactive
same,Potency,[3],2000 nM (active)
same,Potency,[5],inactive
O=C(NCc1ccccn1)[C@H]1C[C@@H]1[C@H](NP(=O)(c1ccccc1)c1ccccc1)c1ccccc1,outcome,[1],inactive
same,outcome,[2],inactive
CC(=O)OCC1C2CC[C@H]3C(OCc4ccc(F)cc4C(F)(F)F)OC[C@]4(C)[C@H]3C2=C(CN4C(=O)OC(C)(C)C)[C@H](C)C1COC(C)=O (some centres not stated),outcome,[1],inactive
same,outcome,[2],inactive
COC(=O)[C@@]1(Cc2ccc(OC)cc2)[C@H]2c3cc(C(=O)N(C)C)n(C)c3C[C@H]2CN1C(=O)c1ccccc1,outcome,[1],inactive
same,outcome,[2],inactive
COC(=O)[C@@]1(Cc2ccccc2)[C@H]2c3cc(C(=O)N4CCCC4)n(CCSCCO)c3C[C@H]2CN1C(=O)c1ccccc1,outcome,[1],inactive
same,outcome,[2],inactive
COC(=O)[C@@]1(Cc2ccc(OC)cc2)[C@H]2c3cc(C(=O)N(C)C)n(C[C@H](O)CO)c3C[C@H]2CN1C(=O)c1ccccc1,outcome,[1],inactive
same,outcome,[2],inactive
COC(=O)[C@@]1(Cc2ccccc2)[C@@H]2[C@@H](CC(=O)[C@H]2CC(=O)C(=O)N(C)C)CN1C(=O)c1ccccc1,outcome,[1],inactive
same,outcome,[2],inactive
COC(=O)[C@@]1(Cc2ccc(OC)cc2)[C@H]2c3cc(C(=O)N(C)C)n(Cc4ccc(C(F)(F)F)nc4)c3C[C@H]2CN1C(=O)c1ccccc1,outcome,[1],inactive
same,outcome,[2],inactive
COC(=O)[C@@]1(Cc2ccc(OC)cc2)[C@H]2c3cc(C(=O)N4CCCC4)n(Cc4cc(C)n(C)n4)c3C[C@H]2CN1C(=O)c1ccccc1,outcome,[1],inactive
same,outcome,[2],inactive
Cc1ccc(CNC(=O)[C@H]2C[C@@H]2[C@H](NP(=O)(c2ccccc2)c2ccccc2)c2ccccc2)o1,outcome,[1],inactive
same,outcome,[2],inactive
COC(=O)[C@@]1(Cc2ccc(F)cc2)[C@H]2c3cc(C(=O)N4CCCC4)n(CC4CC4)c3C[C@H]2CN1C(=O)c1ccccc1,outcome,[1],inactive
same,outcome,[2],inactive
COC(=O)[C@@]1(Cc2ccc(F)cc2)[C@H]2c3cc(C(=O)N(C)C)n(Cc4ccc(O)c(OC)c4)c3C[C@H]2CN1C(=O)c1ccccc1,outcome,[1],inactive
same,outcome,[2],inactive
Cc1cc(CNC(=O)[C@H](C)[C@@H]2C[C@@]2(C)[C@@H](NC(=O)OCc2ccccc2)c2ccccc2)nn1C,outcome,[1],inactive
same,outcome,[2],inactive
COc1ccc(CNC(=O)[C@H]2C[C@@H]2[C@H](NP(=O)(c2ccccc2)c2ccccc2)c2ccccc2)cc1OC,outcome,[1],inactive
same,outcome,[2],inactive
COC(=O)[C@@]1(Cc2ccc(F)cc2)[C@H]2c3cc(C(=O)N(C)C)n(Cc4ccccn4)c3C[C@H]2CN1C(=O)c1ccccc1,outcome,[1],inactive
same,outcome,[2],inactive
COC(=O)[C@@]1(Cc2ccc(OC)cc2)[C@H]2c3cc(C(=O)N4CCCC4)n(Cc4nc5ccccc5[nH]4)c3C[C@H]2CN1C(=O)c1ccccc1,outcome,[1],inactive
same,outcome,[2],inactive
same,Potency,[4],2 µM (active)
same,Potency,[5],inactive
COC(=O)[C@@]1(Cc2ccc(OC)cc2)[C@H]2c3cc(C(=O)N4CCCC4)n(CCN4CNCC4=O)c3C[C@H]2CN1C(=O)c1ccccc1,outcome,[1],inactive
same,outcome,[2],inactive
COC(=O)[C@@]1(Cc2ccc(OC)cc2)[C@H]2c3cc(C(=O)N4CCCC4)n(CCc4c[nH]c5ccccc45)c3C[C@H]2CN1C(=O)c1ccccc1,outcome,[1],inactive
same,outcome,[2],inactive
COC(=O)[C@@]1(Cc2ccccc2)[C@H]2c3cc(C(=O)N(C)C)n(Cc4nc5ccccc5[nH]4)c3C[C@H]2CN1C(=O)c1ccccc1,outcome,[1],inactive
same,outcome,[2],inactive
COC(=O)[C@@]1(Cc2ccc(F)cc2)[C@H]2c3cc(C(=O)N(C)C)n(CCF)c3C[C@H]2CN1C(=O)c1ccccc1,outcome,[1],inactive
same,outcome,[2],inactive
C[C@@H](C(=O)Nc1ccc2ccccc2c1)[C@H]1C[C@]1(C)[C@H](NC(=O)c1ccccc1)c1ccccc1,outcome,[1],inactive
same,outcome,[2],inactive
COC(=O)[C@@]1(Cc2ccc(OC)cc2)[C@H]2c3cc(C(=O)N(C)C)n(CCO)c3C[C@H]2CN1C(=O)c1ccccc1,outcome,[1],inactive
same,outcome,[2],inactive
COC(=O)[C@@]1(Cc2ccc(F)cc2)[C@H]2c3cc(C(=O)N(C)C)n(Cc4cc(C)n(C)n4)c3C[C@H]2CN1C(=O)c1ccccc1,outcome,[1],inactive
same,outcome,[2],inactive
O=C(N[C@@H](c1ccccc1)[C@@H]1C[C@H]1C(=O)NCc1ccccc1)OCc1ccccc1,outcome,[1],inactive
same,outcome,[2],inactive
C[C@@H](C(=O)NCc1ccccc1)[C@H]1C[C@]1(C)[C@H](NC(=O)OCc1ccccc1)c1ccccc1,outcome,[1],inactive
same,outcome,[2],inactive
C[C@H](CO)NC(=O)[C@H](C)[C@@H]1C[C@@]1(C)[C@@H](NC(=O)OCc1ccccc1)c1ccccc1,outcome,[1],inactive
same,outcome,[2],inactive
same,Potency,[4],5.01 µM (active)
same,Potency,[5],inactive
